Molecules are shown by their SMILES.

For the first assay, the system named is Plasmodium falciparum. Put plainly: GSK_TCMDC: Inhibition of Plasmodium falciparum Dd2 in whole red blood cells, using parasite LDH activity as an index of growth. Test compounds present at 2uM. Type of assay: functional.
A word on the Inhibition: it is the change of the read-out against control, counted positive when it falls. A lower Inhibition goes with little suppression. For the molecule `O=C(/C=C/c1ccc(Cl)c(Cl)c1)NCCCCN1CCCN(C(=O)Nc2ccc(C(F)(F)F)cc2)CC1`, the Inhibition was 0%.

`COc1ccc2nc(C)cc(NCc3ccc4ccccc4c3)c2c1.Cl`: the Inhibition is reported as 75%.

In turn, `c1ccc(COc2ccc(COc3ccc(Cn4ccnc4)cc3)cc2)cc1` returned an Inhibition of 45%.

`COc1ccc2oc(=O)c(C#N)c(O)c2c1` returned an Inhibition of 0%.

Another assay has as its system HepG2. The experiment in a line: GSK_TCMDC: Percent inhibition of human HepG2 cell line. Test compounds present at 10uM. Type of assay: functional.
On to `CC[C@H](C)CNC(=O)c1cccc(-c2cccc(CNCC3CNCCCO3)c2)n1.O=C(O)C(F)(F)F` (some centres undefined), for which the Inhibition stood at 15%.

`O=C(C=Cc1ccc(-c2ccccc2)cc1)N1CCC(CCN2CCC(c3c[nH]c4ccccc34)CC2)CC1` showed an Inhibition of 44%.

In turn, `CC(C)OC(=O)c1cccnc1SCC(=O)Nc1ccc(C(F)(F)F)cc1Cl` had an Inhibition of 3%.

In turn, `NCc1ccc(CNCc2ccc(-c3ccc(-c4nc5cc(C(F)(F)F)ccc5[nH]4)s3)cc2)cc1.O=C(O)C(F)(F)F` came in with an Inhibition of 34%.

Molecule `COc1ccc2nccc([C@@H](O)CN3CCC(NCC4COc5ccccc5O4)CC3)c2c1.O=C(O)C(=O)O` (some centres undefined) displayed an Inhibition of 17%.

In turn, `CN1CCC(NC(=O)c2cc(Oc3ccc4c(c3)CCN4C(=O)Nc3cccc(C(F)(F)F)c3)ccn2)CC1.O=C(O)C(F)(F)F` yielded an Inhibition of 16%.

`Cn1nc(-c2ccc(S(=O)(=O)N3CCC(CCN4CCC(c5c[nH]c6ccccc56)CC4)CC3)s2)cc1C(F)(F)F` came in with an Inhibition of 40%.

In turn, `CN(C)CCc1coc2ccc(C(=O)Nc3ccc(-c4ccc(O)cc4)cc3)cc12` returned an Inhibition of 28%.

For `COc1cc(Nc2ccnc3ccc(C(F)(F)F)cc23)ccc1OCCCc1ccccc1`, the Inhibition came out at 11%.

With `CC(C)C[C@@H](/C=N/N1CC(=O)NC1=O)NC(=O)[C@H](CC(C)C)NC(=O)c1ccc(OCCN2CCOCC2)cc1`, the Inhibition turned out to be 11%.

The record behind these values is ChEMBL document CHEMBL1157539, “Thousands of chemical starting points for antimalarial lead identification” (Nature, 2010).
